PubChem BioAssay AID1159580 (chemical genetic matrix, 2015)
The campaign covered roughly 5,500 compounds. About 2,000 (36%) were called active. Inconclusive results (about 18%) are left out. No stated cut-off is given here; in the data, active means normalized growth mostly below about 0.91 (no sharp cut-off); inconclusive means no clear call, values can overlap the other calls; inactive means mostly above about 0.92. The list shows a part of the results.

Test: chemical genetic growth profiling, strain panel (AID 1159580);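 further: tested at 20 µM; growth read once vehicle control cultures reached saturation at 30 °C; 1 = growth at the plate median or of vehicle wells; lower values mean less growth of the strain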
Conditions: S. cerevisiae deletion strains, growth OD

Measured: normalized growth

CC(C)(Oc1ccc(Cl)cc1)C(=O)O
inactive: locus YAL013W, strain DEP1, active compounds read low 1 | locus YAL021C, strain ccr4, active compounds read low 1.02 | locus YAL026C, strain drs2, active compounds read low 1.03 | locus YAL030W, strain snc1, active compounds read low 0.996 | locus YBL061C, strain skt5, active compounds read low 1.04 | locus YBR009C, strain hhf1, active compounds read low 0.988 | locus YBR021W, strain FUR4, active compounds read low 1.12 | locus YBR023C, strain chs3, active compounds read low 1.03 | locus YBR171W, strain sec66, active compounds read low 1.02 | locus YBR229C, strain ROT2, active compounds read low 0.998 | locus YBR231C, strain swc5, active compounds read low 0.997 | locus YBR279W, strain paf1, active compounds read low 1.02 | locus YCL011C, strain gbp2, active compounds read low 1 | locus YCL016C, strain dcc1, active compounds read low 1.03 | locus YCL029C, strain bik1, active compounds read low 0.956 | locus YCL069W, strain vba3, active compounds read low 1.01 | locus YCR088W, strain abp1, active compounds read low 1.01 | locus YDL005C, strain med2, active compounds read low 1.02 | locus YDL035C, strain GPR1, active compounds read low 0.997 | locus YDL040C, strain nat1, active compounds read low 0.996 | locus YDL074C, strain BRE1, active compounds read low 0.949 | locus YDL101C, strain DUN1, active compounds read low 0.986 | locus YDL134C, strain PPH21, active compounds read low 1 | locus YDL185W, strain tfp1, active compounds read low 0.938 | locus YDL192W, strain arf1, active compounds read low 0.981 | locus YDR001C, strain nth1, active compounds read low 1 | locus YDR069C, strain doa4, active compounds read low 1.01 | locus YDR101C, strain arx1, active compounds read low 0.979 | locus YDR137W, strain rgp1, active compounds read low 1.01 | locus YDR150W, strain NUM1, active compounds read low 0.995 | locus YDR159W, strain sac3, active compounds read low 0.949 | locus YDR162C, strain NBP2, active compounds read low 0.987 | locus YDR195W, strain ref2 0.979 | locus YDR297W, strain sur2, active compounds read low 0.99 | locus YDR318W, strain mcm21, active compounds read low 0.98 | locus YDR334W, strain swr1, active compounds read low 1 | locus YDR335W, strain msn5, active compounds read low 1.01 | locus YDR388W, active compounds read low 0.979 | locus YDR392W, strain spt3, active compounds read low 0.974 | locus YDR502C, strain sam2, active compounds read low 0.993 | locus YEL003W, strain gim4, active compounds read low 0.984 | locus YEL037C, strain rad23, active compounds read low 1.01 | locus YEL061C, strain CIN8 (second series), active compounds read low 1 | locus YEL061C, strain CIN8, active compounds read low 1 | locus YER015W, strain faa2, active compounds read low 1.01 | locus YER016W, strain bim1, active compounds read low 1.03 | locus YER110C, active compounds read low 0.983 | locus YER111C, strain swi4, active compounds read low 1.01 | locus YER155C, strain BEM2 (second series), active compounds read low 1.01 | locus YER155C, strain BEM2, active compounds read low 0.983 | locus YER167W, strain BCK2, active compounds read low 0.999 | locus YFR010W, strain ubp6, active compounds read low 0.976 | locus YGL078C, strain dbp3, active compounds read low 0.998 | locus YGL086W, strain mad1, active compounds read low 0.997 | locus YGL167C, strain pmr1, active compounds read low 1.01 | locus YGL173C, strain kem1, active compounds read low 0.982 | locus YGL227W, strain vid30, active compounds read low 0.993 | locus YGL240W, strain doc1, active compounds read low 1 | locus YGL248W, strain PDE1, active compounds read low 1 | locus YGL253W, strain hxk2, active compounds read low 1.01 | locus YGR078C, strain PAC10, active compounds read low 0.954 | locus YGR135W, strain pre9, active compounds read low 1.01 | locus YGR229C, strain SMI1, active compounds read low 1 | locus YGR252W, strain gcn5, active compounds read low 1.23 | locus YHR013C, strain ard1, active compounds read low 1.02 | locus YHR027C, strain rpn1, active compounds read low 1 | locus YHR030C, strain SLT2, active compounds read low 1 | locus YHR079C, strain IRE1 (second series), active compounds read low 0.964 | locus YHR094C, strain hxt1, active compounds read low 0.963 | locus YHR129C, strain ARP1, active compounds read low 0.988 | locus YHR142W, strain chs7, active compounds read low 1.04 | locus YHR200W, strain rpn10, active compounds read low 0.977 | locus YIL066C, strain RNR3, active compounds read low 0.99 | locus YIL073C, strain SPO22, active compounds read low 0.948 | locus YIL125W, strain kgd1, active compounds read low 0.98 | locus YIR030C, strain dcg1, active compounds read low 0.988 | locus YJL092W, strain hpr5, active compounds read low 1.02 | locus YJL095W, strain BCK1 (second series), active compounds read low 1.02 | locus YJL095W, strain BCK1, active compounds read low 0.976 | locus YJL115W, strain asf1, active compounds read low 1.01 | locus YJL129C, strain trk1, active compounds read low 1.03 | locus YJL134W, strain LCB3, active compounds read low 0.999 | locus YJL154C, strain vps35, active compounds read low 1.01 | locus YJL164C, strain tpk1, active compounds read low 0.993 | locus YJL166W, strain qcr8, active compounds read low 0.997 | locus YJL168C, strain set2, active compounds read low 0.976 | locus YJL187C, strain SWE1 (second series), active compounds read low 0.973 | locus YJR043C, strain POL32, active compounds read low 0.985
